From PubChem BioAssay (NCI)
The panel holds about 79,000 compounds, 15% with a hit somewhere; the sample as a whole holds those more often. The source made the active and inactive calls. Cut-off read from the data, not from the text of the source: active = growth inhibition above about 70%; inactive = the rest.

Legend:
[1] = NCI Yeast Anticancer Drug Screen. Data for the wt1 strain (AID 149);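 note: 0% = growth of vehicle-treated wt1 cultures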; conditions: S. cerevisiae wt1 strain (SPY 50644) growth inhibition, hits give high values
How it was run: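 Yeast wt1 strain exposed to compounds; growth inhibition measured relative to vehicle-treated controls.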

[2] = NCI Yeast Anticancer Drug Screen. Data for the rad50EPP+ strain (AID 151);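 note: 0% = growth of vehicle-treated control cultures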; conditions: S. cerevisiae rad50 mutant strain, hits give high values
How it was run: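 Read-out is yeast growth inhibition relative to vehicle; cells used were the rad50EPP+ strain.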

[3] = NCI Yeast Anticancer Drug Screen. Data for the mgt1 strain (AID 153); conditions: S. cerevisiae mgt1 mutant growth inhibition, hits give high values
How it was run: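 Measured: inhibition of mgt1 yeast growth by compound, normalized to vehicle-treated cultures.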

[4] = NCI Yeast Anticancer Drug Screen. Data for the rad50 strain (AID 155);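 note: 0% = growth of vehicle-only cultures of the same strain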; conditions: S. cerevisiae rad50 strain growth inhibition, hits give high values
How it was run: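 Yeast carrying a defined DNA repair defect were exposed to test compounds, and growth was compared with vehicle-treated controls to give percent inhibition.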

[5] = NCI Yeast Anticancer Drug Screen. Data for the mec2-1 strain (AID 157); conditions: S. cerevisiae mec2-1 strain, hits give high values
How it was run: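 Using mec2-1 yeast: add compound, measure growth, express inhibition versus vehicle-treated cultures.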

[6] = NCI Yeast Anticancer Drug Screen. Data for the rad14 strain (AID 159);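 note: 0% = growth of vehicle-treated control cultures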; conditions: S. cerevisiae rad14 strain growth inhibition, hits give high values
How it was run: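 Yeast cells carrying a defined DNA-repair defect were exposed to compounds, and growth inhibition was calculated relative to vehicle-treated control cultures.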

[7] = NCI Yeast Anticancer Drug Screen. Data for the sgs1 mgt1 strain (AID 161);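 note: 0% = growth of cultures given vehicle only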; conditions: S. cerevisiae sgs1 mgt1 strain, hits give high values
How it was run: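 Yeast cells carrying a defined DNA-repair defect were exposed to test compounds. Growth inhibition was measured relative to vehicle-treated controls.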

[8] = NCI Yeast Anticancer Drug Screen. Data for the CLN2oe strain (AID 163);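 note: 0% = growth of vehicle-only control cultures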; conditions: S. cerevisiae CLN2oe strain, hits give high values
How it was run: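 Whole-cell yeast growth assay. A strain engineered for altered cell-cycle control received compound, and inhibition relative to vehicle-treated cultures was recorded.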

[9] = NCI Yeast Anticancer Drug Screen. Data for the cln2 rad14 strain (AID 165);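 note: 0% = growth equal to vehicle treated cultures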; conditions: S. cerevisiae cln2 rad14 strain, hits give high values
How it was run: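 Yeast strain cln2 rad14, bearing defects in cell cycle control and DNA repair, serves as the test system; values reflect growth inhibition compared with vehicle.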

[10] = NCI Yeast Anticancer Drug Screen. Data for the bub3 strain (AID 167); conditions: S. cerevisiae bub3 mutant strain, hits give high values
How it was run: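 Compounds were applied to a genetically altered yeast strain carrying a cell-cycle control defect. Growth inhibition was scored against vehicle-treated controls.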

[11] = NCI Yeast Anticancer Drug Screen. Data for the wt2 strain (AID 169);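 note: 0% = growth of vehicle-treated yeast cultures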; conditions: S. cerevisiae wt2 strain growth inhibition, hits give high values
How it was run: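 Treated yeast vs. vehicle-treated yeast: growth inhibition determined.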

[12] = NCI Yeast Anticancer Drug Screen. Data for the mlh1 strain (AID 171);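 note: 0% = growth of vehicle-treated control cultures of the same strain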; conditions: S. cerevisiae mlh1 strain growth inhibition, hits give high values
How it was run: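 A yeast strain with a defined genetic lesion serves as the test organism. Cultures receive compound or vehicle, and growth is measured.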

[13] = NCI Yeast Anticancer Drug Screen. Data for the sgs1 strain (AID 173);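 note: 0% = growth of vehicle-only control cultures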; conditions: S. cerevisiae sgs1 mutant, hits give high values
How it was run: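 A genetically defined yeast mutant is incubated with the test compound, and its growth is compared to that of the same strain given vehicle.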

[14] = NCI Yeast Anticancer Drug Screen. Data for the mlh1 rad18 strain (AID 175); conditions: S. cerevisiae mlh1 rad18 strain growth inhibition, hits give high values
How it was run: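 Steps: expose repair-defective yeast to compound; measure growth; express inhibition against vehicle-treated controls.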

[15] = NCI Yeast Anticancer Drug Screen. Data for the rad18 strain (AID 177); conditions: S. cerevisiae rad18 mutant growth inhibition, hits give high values
How it was run: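 Measured value is growth inhibition of a yeast strain bearing a DNA repair alteration, referenced to vehicle-treated cells.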

[16] = at 5.0 µM (retest, dose inferred, filed as 0.5)
[17] = at 50.0 µM (retest, dose inferred, filed as 5.0)

Measured: growth inhibition

COc1ccc(/C(=N/O)c2ccccc2C2=Nc3ccccc3C(NCc3ccccc3)O2)cc1C (stereo unspecified)
inactive: [1]; at 1.2 µM -1% | [1]; at 3.7 µM -2% | [1]; at 11.0 µM 1% | [1]; at 33.0 µM 17% | [2]; at 1.2 µM 3% | [2]; at 3.7 µM 1% | [2]; at 11.0 µM 15% | [2]; at 33.0 µM 49% | [3]; at 1.2 µM -2% | [3]; at 3.7 µM -3% | [3]; at 11.0 µM -1% | [3]; at 33.0 µM 31% | [4]; at 1.2 µM 1% | [4]; at 3.7 µM 3% | [4]; [16] 2% | [4]; at 11.0 µM 11% | [4]; at 33.0 µM 59% | [5]; at 1.2 µM -2% | [5]; at 3.7 µM 0% | [5]; [16] -4% | [5]; at 11.0 µM 1% | [5]; at 33.0 µM 37% | [5]; [17] 62% | [6]; at 1.2 µM 1% | [6]; at 3.7 µM 2% | [6]; at 11.0 µM 7% | [6]; at 33.0 µM 21% | [7]; [16] -3% | [8]; at 1.2 µM -2% | [8]; at 3.7 µM 2% | [8]; at 11.0 µM 1% | [8]; at 33.0 µM 4% | [9]; [16] 31% | [9]; [17] 51% | [10]; at 1.2 µM -1% | [10]; at 3.7 µM 2% | [10]; [16] 15% | [10]; at 11.0 µM 4% | [10]; at 33.0 µM 48% | [11]; at 1.2 µM -1% | [11]; at 3.7 µM -3% | [11]; at 11.0 µM 0% | [11]; at 33.0 µM 14% | [12]; at 1.2 µM -6% | [12]; at 3.7 µM -2% | [12]; at 11.0 µM 0% | [12]; at 33.0 µM 14% | [13]; at 1.2 µM -2% | [13]; at 3.7 µM -2% | [13]; at 11.0 µM 2% | [13]; at 33.0 µM 45% | [14]; [16] 2% | [15]; at 1.2 µM 0% | [15]; at 3.7 µM 0% | [15]; at 11.0 µM 11% | [15]; at 33.0 µM 67%
active: [1]; at 100.0 µM 89% | [2]; at 100.0 µM 82% | [3]; at 100.0 µM 97% | [4]; [17] 95% | [4]; at 50.0 µM 94.9% | [4]; at 100.0 µM 94% | [5]; at 50.0 µM 92.6% | [5]; at 100.0 µM 96% | [6]; at 100.0 µM 96% | [7]; [17] 85% | [7]; at 50.0 µM 95.8% | [8]; at 100.0 µM 94% | [9]; at 50.0 µM 83% | [10]; [17] 93% | [10]; at 50.0 µM 94.8% | [10]; at 100.0 µM 95% | [11]; at 100.0 µM 96% | [12]; at 100.0 µM 96% | [13]; at 100.0 µM 95% | [14]; [17] 93% | [14]; at 50.0 µM 94.2% | [15]; at 100.0 µM 94%

O=C1C(Br)=CC(Br)(Br)C=C1Br
inactive: [1]; at 1.2 µM 6% | [1]; at 3.7 µM 9% | [1]; at 11.0 µM 47% | [2]; at 1.2 µM 24% | [2]; at 3.7 µM 31% | [3]; at 1.2 µM 9% | [3]; at 3.7 µM 1% | [3]; at 11.0 µM 58% | [4]; at 1.2 µM 0% | [4]; at 3.7 µM -3% | [4]; at 11.0 µM 30% | [5]; at 1.2 µM 6% | [5]; at 3.7 µM 28% | [5]; at 11.0 µM 51% | [6]; at 1.2 µM -32% | [6]; at 3.7 µM -10% | [6]; at 11.0 µM 28% | [7]; [16] -27% | [8]; at 1.2 µM 24% | [8]; at 3.7 µM 18% | [8]; at 11.0 µM 34% | [9]; [16] 56% | [10]; at 1.2 µM -8% | [10]; at 3.7 µM -16% | [10]; [16] 21% | [10]; at 11.0 µM 7% | [11]; at 1.2 µM -9% | [11]; at 3.7 µM -11% | [11]; at 11.0 µM 51% | [12]; at 1.2 µM -8% | [12]; at 3.7 µM -10% | [12]; at 11.0 µM 46% | [13]; at 1.2 µM 2% | [13]; at 3.7 µM 5% | [13]; at 11.0 µM 59% | [15]; at 1.2 µM -4% | [15]; at 3.7 µM -13% | [15]; at 11.0 µM 26%
active: [1]; at 33.0 µM 97% | [1]; at 100.0 µM 99% | [2]; at 11.0 µM 70% | [2]; at 33.0 µM 98% | [2]; at 100.0 µM 98% | [3]; at 33.0 µM 98% | [3]; at 100.0 µM 99% | [4]; [16] 99% | [4]; at 33.0 µM 95% | [4]; [17] 99% | [4]; at 50.0 µM 90.8% | [4]; at 100.0 µM 98% | [5]; [16] 100% | [5]; at 33.0 µM 99% | [5]; [17] 97% | [5]; at 50.0 µM 93.5% | [5]; at 100.0 µM 99% | [6]; at 33.0 µM 95% | [6]; at 100.0 µM 98% | [7]; [17] 100% | [7]; at 50.0 µM 93.7% | [8]; at 33.0 µM 98% | [8]; at 100.0 µM 99% | [9]; [17] 100% | [9]; at 50.0 µM 92.5% | [10]; at 33.0 µM 96% | [10]; [17] 99% | [10]; at 50.0 µM 92% | [10]; at 100.0 µM 98% | [11]; at 33.0 µM 96% | [11]; at 100.0 µM 98% | [12]; at 33.0 µM 96% | [12]; at 100.0 µM 98% | [13]; at 33.0 µM 96% | [13]; at 100.0 µM 98% | [14]; [16] 100% | [14]; [17] 100% | [14]; at 50.0 µM 90.6% | [15]; at 33.0 µM 95% | [15]; at 100.0 µM 98%
